# Calls of active or inactive are those of the source.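 Rule for the calls: active = cell killing with a fitted half-maximal concentration at most twice the top valid dose tested; inconclusive = flat curve with 30 to 70% signal loss, or poor fit; inactive = the rest.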
# Assay: HEK293 cell cytotoxicity, dose response, cytotoxicity control, luminescence, dry powder, set 8 (AID 743182)
# Settings: HEK293T viability, CellTiter-Glo ATP luminescence, 72 h; series mostly up to 26 µM
row,Structure (SMILES),outcome
1,O=C(N/N=C/c1c[nH]c2ccccc12)c1cccc(O)c1,inactive
2,O=C(N/N=C/c1c[nH]c2ccccc12)c1cccs1,inactive
3,CSc1ccc(/C=N/NC(=O)c2ccc3nc[nH]c3c2)cc1,inactive
